DAX1 inh-1 = inhibits human nuclear receptor DAX1; HEK293 Gal4-DAX1 luciferase reporter, luminescence; hit rate 0.99% among 340,000; P51843; inhibition, % at 6.75 µM;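 active = inhibition above the mean over all tested compounds plus 3 SD, cut at about 4.2% in these data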;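 note: 0% = DAX1-transfected cells with DMSO and 100% = empty-vector control cells with DMSO; inhibition shows as a rise in luminescence from relieved DAX1 repression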
Target sequence (P51843 207-470 limits assumed): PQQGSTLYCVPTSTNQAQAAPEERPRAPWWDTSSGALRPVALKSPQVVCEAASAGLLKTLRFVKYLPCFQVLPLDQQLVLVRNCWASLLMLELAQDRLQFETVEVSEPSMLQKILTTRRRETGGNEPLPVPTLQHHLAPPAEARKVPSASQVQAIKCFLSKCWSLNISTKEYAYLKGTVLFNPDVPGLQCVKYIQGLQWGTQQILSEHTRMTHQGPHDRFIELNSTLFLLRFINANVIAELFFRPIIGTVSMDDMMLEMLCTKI
ssDAF12 agonist = activates DAF-12 receptor from parasite S. stercoralis; HEK293 ssDAF-12/GRIP1 lit1-tk-luc reporter, luminescence; % of 3 µM dafachronic acid response; hit rate 1% among 370,000; activation, % at 6.8 µM;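 active = activation above the mean over all tested compounds plus 3 SD, cut at about 0.9% in these data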;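 note: 0% = DMSO-only wells and 100% = 3 µM delta7-dafachronic acid wells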
SMARCA2 activ = activators of SMARCA2 function; activation, % at 9.1 µM; MG213 cells, MMTV-luciferase reporter, dexamethasone, overnight; hit rate 1% among 370,000; AID 652017; in the data active = activation above about 7.8%;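 note: 0% = vehicle wells and 100% = reference activator wells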
DAX1 inh-2 = inhibitors of DAX1 repression of SF-1 activated StAR promoter. HEK293T StAR-luciferase reporter, SF-1/DAX-1 repression relief. inhibition, % at 6.8 µM. hit rate 1.1% among 370,000. AID 652010;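 active = inhibition above the mean over all tested compounds plus 3 SD, cut at about 3.6% in these data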;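 note: 0% = DAX-1 cells with DMSO and 100% = cells lacking DAX-1 with DMSO; higher inhibition means more luminescence from relief of DAX-1 repression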
hgDAF12 agonist = hgDAF-12 agonism, primary luciferase screen; HEK293 GAL4-hgDAF12 UAS-luciferase reporter, agonist luminescence; normalized to butyrate control; activation, % at 6.8 µM; hit rate 1.8% among 370,000;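 active = activation above a cutoff set at the mean of all screened compounds plus 3 SD, cut at about 10% in these data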;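 note: 0% = DMSO wells and 100% = sodium butyrate wells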
hcDAF12 agonist = activates DAF-12 receptor from parasite H. contortus; AID 652067; activation, % at 6.8 µM; hit rate 1.4% among 370,000; HEK293 hcDAF-12 lit1-tk-luc reporter, luminescence; 0% DMSO, 100% Δ7-dafachronic acid;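 active = activation above the mean of all tested compounds plus 3 SD, cut at about 5.5% in these data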;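 note: 100% = response to 3 µM Δ7-dafachronic acid high control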
LXR ag = LXR-beta agonism as hcDAF-12 counter-screen; shares compounds with hcDAF12 agonist; HEK293 Gal4-LXR tk-luc reporter, luminescence, 24 h; normalized: DMSO 0%, positive control 100%; activation, % at 6.8 µM; 3,400 tested, under 10 active; AID 743027;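 active = mean percent activation of the reporter above a cutoff set as the average over tested compounds plus their standard deviation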
hcDAF12 ag = confirmation of H. contortus DAF-12 agonists; HEK293 hcDAF-12 lit1-tk-luc reporter, luminescence; % of Δ7-dafachronic acid response; activation, % at 6.8 µM; shares compounds with hcDAF12 agonist; hit rate 61% among 3,400;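 active = mean activation across triplicate tests above the threshold derived from the earlier primary screen, cut at about 5.5% in these data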;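 note: 0% = DMSO only wells and 100% = 3 µM Δ7-dafachronic acid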
* marks the source's active call; other numbers are inactive results; . = not tested or not shown. The list is not random: actives were taken first. Their share in the collection is about 4.8%.

SMILES	DAX1 inh-1	ssDAF12 agonist	SMARCA2 activ	DAX1 inh-2	hgDAF12 agonist	hcDAF12 agonist	LXR ag	hcDAF12 ag
O=C(/C=C/c1ccccc1)Nc1cccc(C(=O)NCc2ccccc2)c1	.	-1.2	-2.8	-0.5	1.5	-2.0	.	.
CC(C)C[C@@H]1CC2=C(C(=O)OC(C)(C)O2)[C@H](c2ccc(Cl)cc2)O1	.	-1.0	-2.8	-1.6	-2.4	-1.9	.	.
O=C(O)C(Cc1c[nH]c2ccccc12)N1Cc2ccccc2C1=O (stereo not given)	3.8	3.0*	1.0	1.2	7.9	6.9*	0.5	8.0*
COC(=O)/C(=C/c1c[nH]c2ccccc12)[N+](=O)[O-]	-0.4	-0.3	4.2	-0.3	-1.0	2.7	.	.
Cc1onc(-c2c(F)cccc2Cl)c1C(=O)NC1CCCCCC1	-0.9	-1.3	2.0	-0.1	-1.2	-1.9	.	.
CN(C)C1(CNC(=O)c2cccc(S(=O)(=O)Nc3ccc(Br)cc3)c2)CCCCC1	0.5	-1.1	-2.7	0.9	3.0	-1.2	.	.
O=c1c2c3c(sc2n2c(=S)[nH]nc2n1-c1ccccc1)CCC3	.	-1.7	-5.0	-0.7	-0.1	-1.4	.	.
Cc1ccc(C)c(CN2CCC(CNC(=O)Nc3ccc(Br)cc3F)CC2)c1	-0.1	-1.1	1.6	-0.1	2.6	-1.3	.	.
CCOC(=O)COn1c(=O)c(-c2cc3ccccc3o2)[n+]([O-])c2ccccc21	1.3	1.0*	3.5	2.5	8.6	9.3*	1.5	14.4*
CN(C(=O)c1ccccc1)c1nc2ccccc2s1	-0.4	-0.1	2.4	2.2	12.7*	6.8*	1.4	6.2*
COc1cccc(NC(=O)c2cc3ccccc3o/c2=N\O)c1	-3.5	1.1*	0.5	1.8	12.3*	7.5*	1.8	10.7*
Cc1cc(=O)[nH]c(SCc2ccccc2)n1	0.0	-1.5	0.4	-0.4	-1.8	1.0	.	.
CCN(CC(=O)Nc1cc(S(=O)(=O)N2CCOCC2)ccc1C)Cc1ccccc1	-0.3	-1.4	-2.6	-1.2	-1.3	-1.6	.	.
c1ccc2oc(SCc3nc4ccccc4s3)nc2c1	4.4*	1.9*	6.0	1.6	7.9	10.1*	0.8	11.0*
COc1ccc(C(CNC(=O)c2ccc(OCc3csc(C)n3)cc2)N2CCCC2)cc1 (stereo not given)	2.6	-0.2	0.6	1.8	-0.4	1.3	.	.
CC(C)(C)NC(=O)C(c1ccc(O)cc1)N(Cc1ccco1)C(=O)Cn1nnc(-c2cccs2)n1 (stereo not given)	-0.5	-1.4	2.0	-0.3	-2.0	8.2*	-0.3	-0.1
Cc1ccc(C)c(S(=O)(=O)NCC(=O)Nc2ccc3c(c2)OCO3)c1	0.1	-0.3	-1.4	-0.4	-0.2	-2.1	.	.
O=C(COC(=O)c1cncc(Br)c1)Nc1ccc2c(c1)OCO2	2.0	0.1	1.0	0.2	1.2	7.0*	0.0	4.3
COc1ccc(-c2cn3nc(C)c(C)nc3n2)cc1OC	1.2	-0.1	-1.7	2.5	1.5	0.7	.	.
O=C(O)C(=O)/C(=C\c1cccc(Cl)c1)c1ccc2ccccc2n1	2.3	2.1*	4.5	3.8*	11.2*	13.6*	0.3	8.6*
CC1CC(C)CN(C(=O)CSCC(=O)Nc2nc(-c3cccs3)cs2)C1 (stereo not given)	0.2	0.7	-1.9	0.5	6.5	8.2*	0.1	5.0
Cc1ccc(NS(=O)(=O)c2ccc(NC(=O)c3ccccc3C(=O)O)cc2)cc1C	.	-1.0	-4.3	-0.1	-0.3	1.0	.	.
O=C(CNc1ccccc1C(=O)O)c1ccccc1	1.0	0.5	3.0	0.9	1.1	7.7*	-0.3	-0.2
Nc1ccc(-c2cnc3ccccc3n2)cc1	.	0.3	4.7	1.8	11.3*	7.1*	1.6	7.5*
CCN(CC)S(=O)(=O)c1ccc(OC)c(NC(=O)/C=C/c2ccco2)c1	-1.5	-1.5	-1.0	-0.1	1.6	-1.1	.	.
SMILES	DAX1 inh-1	ssDAF12 agonist	SMARCA2 activ	DAX1 inh-2	hgDAF12 agonist	hcDAF12 agonist	LXR ag	hcDAF12 ag
COCCNC(=O)c1cc2c(-c3ccc(Cl)cc3)nn(C)c2s1	0.0	-0.6	2.7	-0.8	2.7	6.8*	0.0	3.3
COc1ccccc1C(=O)N/C(N)=N/c1nc2ccccc2o1	0.4	1.1*	5.8	0.8	3.9	7.0*	0.5	8.6*
CCOc1ccc(NC(=O)C(C)Oc2ccccc2C(=O)Nc2ccc(C)c(Cl)c2)cc1 (stereo not given)	-0.1	0.7	-0.9	0.2	8.1	7.0*	0.0	7.4*
COc1ccc(S(=O)(=O)Cc2ccc(C(=O)NC3CCC(C)CC3)o2)cc1 (stereo not given)	0.5	-1.1	-2.2	0.0	0.8	3.0	.	.
Cc1cccc(-c2noc(-c3ccc(Cl)cc3[N+](=O)[O-])n2)c1	1.9	-0.5	5.4	1.7	12.6*	8.9*	1.8	7.7*
CN(c1ccccc1)c1ccc(/C=N/N2CCOCC2)cc1	5.8*	-0.9	4.3	2.1	11.3*	7.0*	1.2	5.9*
O=C(NC(=S)Nc1cc([N+](=O)[O-])ccc1O)C1CC1	0.3	-0.7	-1.0	-0.3	2.6	9.6*	-0.3	0.7
C/C(=N\NC(=O)c1ccccc1[N+](=O)[O-])c1ccc(Br)s1	-0.4	-1.2	-4.2	0.1	1.0	-1.3	.	.
O=S(=O)(CCc1nc2ccccc2[nH]1)c1ccc(Br)cc1	1.4	-0.4	-1.9	-0.7	-1.8	-0.1	.	.
COc1ccc(C(=O)C[n+]2ccc3ccccc3c2C)cc1	8.6*	1.8*	2.6	1.0	8.9	12.6*	1.2	14.2*
O=c1/c(=C/c2cccc3ccccc23)sc2ncnn12	0.7	-1.1	-0.8	-0.4	-2.5	0.7	.	.
Cc1cc(CNC(=O)C2(C(F)(F)F)C/C(=C\Cc3ccccc3)CCCO2)nn1C (stereo not given)	0.2	-0.8	-1.0	-0.8	0.3	1.6	.	.
Fc1cccc(Cc2c(-c3cccc(Br)c3)nc3c(Cl)cc(C(F)(F)F)cn23)c1	.	-0.2	0.2	-0.3	0.7	6.6*	0.0	1.4
CCOc1ccc(C(=O)NNC(=O)CCNC(=O)c2ccco2)cc1OC	-0.2	-0.9	-1.1	0.1	2.1	0.8	.	.
CCS/C(N)=N/N=C/c1cc(C)ccc1O	0.4	0.7	7.7	2.8	7.4	7.9*	1.7	6.2*
O=C(NC(=S)Nc1ncc(Br)cc1Br)c1ccccc1	0.9	0.6	3.0	0.7	8.8	8.0*	0.9	8.7*

Source: PubChem BioAssay
